Screening results: PubChem BioAssay, National Center for Advancing Translational Sciences (NCATS)
KB-V1 cytotox – KB-V1 MDR subline cytotoxicity; Potency, µM (top dose mostly 46.1 µM), actives largely listed as cytotoxic; 400,000 compounds, 3.4% hits; KB-V1 MDR cells viability, CellTiter-Glo, 72 h; note: % is set by controls: 0 for no effect and ±100 for the full control effect; nearly all actives have a fitted effect of over 60% in size
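KB-V1 cells (P-gp-expressing MDR subline of KB-3-1) in phenol-red-free DMEM with 10% FBS were exposed to library compounds over a concentration series for 72 h at 37 degrees C. Viability read by CellTiter-Glo luminescence; concentration-effect curves fitted after normalization.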
SW480 rereplic – DNA re-replication induction in SW480 cells; SW480 DNA re-replication, Hoechst DNA content imaging, 48 h; Potency, µM (series often up to 46.1 µM), inactives show top-dose re-replication activation, most hits filed as activators; 340,000 compounds, 1.8% hits; AID 624297; note: % of control where 0% means no effect; nearly all actives have a fitted effect of over 55% in size
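Per well, 250 cells were exposed to pinned compound for 48 hr. Nuclear DNA was visualised with Hoechst (40 min, 37 C) and total object intensity recorded by fluorescence scanning.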
MCF10A rereplic – DNA re-replication induction in MCF 10a cells. MCF 10A DNA re-replication, Hoechst nuclear intensity, 48 h. Potency, µM (top dose mostly 46.1 µM), for inactives: at the top dose activity, positive = re-replication, usual class: activators. 350,000 compounds, 2.9% hits; note: % of control where 0% means no effect; nearly all actives have a fitted effect of over 50% in size
KB-3-1 tox – KB-3-1 parental cell cytotoxicity; KB-3-1 viability, CellTiter-Glo ATP luminescence, 72 h; Potency, µM (series often up to 46.1 µM), usual class: cytotoxic; 400,000 compounds, 1.4% hits; AID 1347075; note: % is set by controls: 0 for no effect and ±100 for the full control effect; nearly all actives have a fitted effect of over 60% in size
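Cytotoxicity measured as CellTiter-Glo luminescence after 72 h at 37 C. Compound titrations were pinned onto drug-naive KB-3-1 parental adenocarcinoma cells grown in DMEM with 10% FBS, and normalized data fitted to concentration-response curves.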
PINK1 expr mod – modulators of PINK1 expression. PINK1 immunofluorescence, high-content cytometry, 24 h. Potency, µM (top dose mostly 76.6 µM), inactives show at the top dose activation (PINK1 increase), usual class: activators. 410,000 compounds, 0.2% hits. AID 624263; active = well fitted activation curve with a large enough effect; inconclusive = small, poorly fitted or top-dose-only effect; cell line not stated here; note: % of control where 0% means no effect; nearly all actives have a fitted effect of over 65% in size
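Stable cell line, 250 cells/well, 12 h attachment; compounds pinned at 5 concentrations, 24 h; CCCP control. Fixed with nuclear dye, primary antibodies 12 h at 10 degrees C, secondary plus cell stain; laser-scanning cytometer read.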
TSG101-PTAP inh – blocks PTAP/TSG101 interaction to inhibit HIV-1 budding; Potency, µM (series often up to 115 µM), for the others: at the top dose activity change, negative = inhibition, most hits filed as inhibitors; Fluorescence polarization, FITC-PTAP peptide / Tsg101 binding; AID 493005; Q99816; 340,000 tested, under 10 active; active = well fitted inhibition curve with a large enough effect in the main read-out, with a control signal flat, not every such curve was filed as active; inconclusive = small, poorly fitted or top-dose-only effect, or effect the other way, or a change in a side signal; inactive = no such curve, though single readings can be large or run the other way; note: % of control where 0% means no effect
Target sequence (Q99816 whole entry, looked up): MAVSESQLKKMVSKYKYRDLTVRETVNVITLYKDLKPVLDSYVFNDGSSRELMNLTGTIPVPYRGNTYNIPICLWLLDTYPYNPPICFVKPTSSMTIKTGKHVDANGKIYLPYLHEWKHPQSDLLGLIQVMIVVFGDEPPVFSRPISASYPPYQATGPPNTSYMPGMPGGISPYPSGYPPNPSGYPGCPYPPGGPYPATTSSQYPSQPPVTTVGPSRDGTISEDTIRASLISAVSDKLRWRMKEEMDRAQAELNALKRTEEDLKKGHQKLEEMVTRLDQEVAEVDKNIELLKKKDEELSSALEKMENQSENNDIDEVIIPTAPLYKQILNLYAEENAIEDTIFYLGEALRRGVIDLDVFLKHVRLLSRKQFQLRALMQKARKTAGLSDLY
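Tsg101 binding domain (10 uM final) was mixed with compound and a FITC-labeled PTAP peptide (50 nM final) in HEPES pH 7.5 buffer with NaCl, Tween 20, EDTA and TCEP; fluorescence polarization was read after 20 min at r.t.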
* = called active by the depositor; [ ] = dose if it differs, or a comment. Sampled rows, rich in hits. Any-hit rate of the full collection: about 6.8%. Unless noted, calls come from the whole dose curve; as a rule, active = well fitted curve in the direction sought with a large enough effect; inconclusive = small, poorly fitted or top-dose-only effect, or another doubt; inactive = no such curve, though single readings can be large; an effect the other way counts as inactive or inconclusive. Potency is the fitted concentration of half-maximal effect.

For CC(C)c1ccc(C2C3=C(CC(C)(C)CC3=O)NC3=C2C(=O)c2ccccc23)cc1 (centres undefined) the results were KB-V1 cytotox inconclusive, SW480 rereplic inconclusive, MCF10A rereplic inconclusive, KB-3-1 tox inconclusive, PINK1 expr mod 1%[38.3 µM] and TSG101-PTAP inh -6%.
Screening Cc1ccc(S(=O)(=O)N(C)c2ccc(C(=O)N3CCN(Cc4ccc5c(c4)OCO5)CC3)cc2)cc1 returned KB-V1 cytotox 1.6µM*, SW480 rereplic 7%, MCF10A rereplic inconclusive, KB-3-1 tox 12µM*, PINK1 expr mod -5%[38.3 µM] and TSG101-PTAP inh -3%.
`Cc1ccc(NC(=O)c2ccc(-n3cccn3)c([N+](=O)[O-])c2)cc1` gave KB-V1 cytotox 23µM*, SW480 rereplic -11%, MCF10A rereplic 1%, KB-3-1 tox inactive, PINK1 expr mod -1% and TSG101-PTAP inh -10%.
`COc1ccc(OC)c(C2=CC(=O)C[C@H](c3ccc4c(c3)OCO4)C2)c1` gave KB-V1 cytotox inconclusive, SW480 rereplic inconclusive, MCF10A rereplic inconclusive, KB-3-1 tox 10µM*, PINK1 expr mod 0% and TSG101-PTAP inh 1%.
Screening Cc1cc(C)c2cc(C#N)c(N3CCCN(C(=O)c4cnccn4)CC3)nc2c1 returned KB-V1 cytotox inconclusive, SW480 rereplic 2%, MCF10A rereplic 21µM*, KB-3-1 tox inactive, PINK1 expr mod 3% and TSG101-PTAP inh -7%.
For Cc1nc(NCCN2CCOCC2)c2nnn(Cc3c(F)cccc3Cl)c2n1 the results were KB-V1 cytotox 18µM*, SW480 rereplic 16%, MCF10A rereplic 1%, KB-3-1 tox inactive, PINK1 expr mod 0%[38.3 µM] and TSG101-PTAP inh -5%.
CN(C)c1ccc(NC(=O)CSC2=Nc3ccccc3C3=NC(CCC(=O)NCc4cccs4)C(=O)N23)cc1 (centres undefined) was read as KB-V1 cytotox inactive, KB-3-1 tox inactive and PINK1 expr mod 2%.
`O=C(NC1CC(=O)N(c2ccc(Cl)cc2)C1)C(=O)c1c[nH]c2ccccc12` (centres undefined) gave PINK1 expr mod 0%.
COc1cc2cc(C)nc(Cc3cccc4ccccc34)c2cc1OC was read as KB-V1 cytotox inactive, SW480 rereplic 5%, MCF10A rereplic 13µM*, KB-3-1 tox inactive, PINK1 expr mod 8% and TSG101-PTAP inh 1%.
`NC(=O)C1CCN(C(=O)C(Cc2ccccc2)NC(=O)c2ccccc2)CC1` (centres undefined) gave KB-V1 cytotox inactive, SW480 rereplic 21µM*, MCF10A rereplic 27%, KB-3-1 tox inactive, PINK1 expr mod 0% and TSG101-PTAP inh 0%.
For C=Cc1ccc(Cn2c(C(=O)O)c(CNC3CCCCC3)c3ccc(OC)cc32)cc1 the results were KB-V1 cytotox inactive, KB-3-1 tox inactive and PINK1 expr mod -1%.
For OB(O)O the results were SW480 rereplic 1% and MCF10A rereplic -4%.
`O=C(CSc1c2c(nc3cc(Cl)ccc13)CCCC2)NCCCN1CCOCC1` gave KB-V1 cytotox inactive, SW480 rereplic inconclusive, MCF10A rereplic 23µM*, KB-3-1 tox inactive, PINK1 expr mod 2% and TSG101-PTAP inh 0%.
For CC(C)C(=O)N1CCC(c2nc(-c3ccc(S(=O)(=O)N4CCN(C)CC4)cc3)no2)CC1 the results were KB-V1 cytotox inactive, SW480 rereplic -4%, MCF10A rereplic -8%, KB-3-1 tox inactive, PINK1 expr mod -1% and TSG101-PTAP inh -4%.
`COc1ccc2c(c1)c(CC(=O)Nc1nnc(C3CC3)s1)c(C)n2C(=O)c1ccc(Cl)cc1` gave KB-V1 cytotox inconclusive, SW480 rereplic inconclusive, MCF10A rereplic 10µM*, KB-3-1 tox inconclusive, PINK1 expr mod 4% and TSG101-PTAP inh 5%.
`CC(=O)c1cccc(NC(=O)Cn2c(C)c3cnn(-c4ccccc4)c(=O)c3c2C)c1` gave KB-V1 cytotox inactive, KB-3-1 tox inactive and PINK1 expr mod 1%.
